Compounds without any hit were thinned out: in the full panel of roughly 83,000, 20% have a hit.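 Compound tested at a single concentration for 48 hours in 96-well plates; a percent growth value below 10 was scored as active.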 Values without a mark were called inactive. The source made the active and inactive calls.
Tested on: SK-MEL-2 melanoma
Test: NCI-60 one-dose screen, 48 h (100 = growth as untreated, 0 = no growth, -100 = all killed)
Settings: 10 µM unless noted

Row | SMILES | growth
1 | CC[N+]1(CC)CC[N+]2(CCCC(C)CC2)CC1 (configuration not stated) | 110%
2 | CCNc1nc(O)c(/C=C2\C=Nc3ncccc32)s1 | -48.7% (active)
3 | COc1cc(/C=N/Nc2ccc(Br)cc2)cc(OC)c1OC | 73%

Tested on: EKVX NSCLC
Test: as above
Settings: 10 µM unless noted

Row | SMILES | growth
4 | COc1cc(/C=C2\CN(S(=O)(=O)c3ccccc3)C/C(=C\c3cc(CN4CCCCC4)c(O)c(OC)c3)C2=O)cc(CN2CCCCC2)c1O | -36.4% (active)
5 | O=C(N/N=C/c1cc(Cl)ccc1O)c1ccccc1Nc1ccnc(C(F)(F)F)c1 | 22.9%
6 | COc1cc(OC)c(C(=O)C(CN(C)C)CN(C)C)cc1OC | 20.3%
7 | CCOc1cccc(/C=N/NC(=O)c2cccc(Nc3ccnc(C(F)(F)F)c3)c2)c1O | 21.3%
8 | O=C1/C(=C/c2ccc(O)c(O)c2)COc2ccc(-c3ccccc3)cc21 | 78.8%
9 | CCN1C(=O)N(CC)C2C1NC(=S)N2/N=C/c1ccc(OC)cc1 (configuration not stated) | 79.6%
10 | Cc1ccc2c(=O)cc(C(=O)Nc3sc4c(c3C(=O)NCc3cccnc3)CCCC4)oc2c1C | 103%
11 | CCOC(=O)CC1CSC(Nc2ccccc2)=N1 (configuration not stated) | 104%
12 | Nn1c(=O)c(=O)[nH]c2c(cnn2-c2ccccc2)c1=O | 98.9%
13 | Nc1[nH]n2cc(-c3ccc(F)cc3)nc2c1N=Nc1ccc(S(N)(=O)=O)cc1 | 108%
14 | Cn1cc(-c2csc(-c3c[nH]c4ccc(F)cc34)n2)c2ccnc(Cl)c21 | 65.6%
15 | Cc1nc2c(c(=O)[nH]1)C(c1ccccc1)c1ccc3ccccc3c1O2 (configuration not stated) | 60.5%
16 | C=C(C)[C@@H]1CC[C@]2(C(N)=O)CC[C@]3(C)[C@H](CC[C@@H]4[C@@]5(C)CC[C@H](OCCC#N)C(C)(C)[C@@H]5CC[C@]43C)[C@@H]12 | 90.4%
17 | N#Cc1c(Nc2ccc(N3CCOCC3)cc2)nc(SCC(=O)c2ccc(Br)cc2)nc1-c1ccccc1 | 100%
18 | O=C(NNC(=O)c1ccc(NC(=O)c2ccccn2)cc1)Nc1ccc2ccccc2c1 | 113%
19 | CC(=O)OC[C@]12CC[C@@H]([C@@H](C)c3nnc(-c4ccncc4)o3)[C@@H]1[C@H]1CC[C@@H]3[C@@]4(C)CC[C@H](OC(C)=O)C(C)(C)[C@@H]4CC[C@@]3(C)[C@]1(C)CC2 | 69.3%
20 | CCN(CC)Cc1cc(Nc2ccnc3cc(Cl)ccc23)ccc1O | 68.5%
21 | COc1ccc(/C=C/C(c2cc(OC)c(OC)c(OC)c2)n2cncn2)cc1 (configuration not stated) | 66%
22 | Cc1ccc(C)c2c(C)c(C(=O)Nc3cccc(-n4cccn4)c3)oc12 | 53.8% [50 µM]
23 | COc1ccc(/C=C/C(c2cc(OC)c(OC)c(OC)c2)n2ccnc2)cc1O (configuration not stated) | 81.2%

Row | SMILES | growth
24 | O=S(=O)(NCCCNc1nccc(-c2c(-c3cccc(F)c3)nc3occn23)n1)c1ccc(F)cc1 | 54.3%
25 | Cn1cc(-c2ccc(-c3cn(C)c4ccc(Cl)cc34)[nH]2)c2cc(Cl)ccc21 | -89.2% (active)
26 | S=C(c1ccc2c(c1)OCO2)N1CCN(c2cccc(Cl)c2)CC1 | 50.9%
27 | O=C(O)c1ccc(-c2ccc(/C=N/Nc3nc(Nc4ccccc4)nc(N4CCCCC4)n3)o2)cc1 | 78.8%
28 | COc1cccc(Nc2ncnc3cc(NC(=O)CCl)ccc23)c1 | -24.4% (active)
29 | COc1ccc(-c2n[nH]c(=O)c3nc(NC(=S)Nc4ccc(Oc5ccccc5)cc4)sc23)cc1 | 106%
30 | COc1ccc(C(=O)N2c3ccccc3Sc3ccccc32)c(C(F)(F)F)c1 | 45.6%
31 | C#CCNC(=O)[C@]1(C)CCC[C@@]2(C)[C@H]1CC=C1C=C(C(C)C)CC[C@@H]12 | 94.6%
32 | O=C(CCCCCNC(=O)c1cc(=O)c(O)co1)Nc1ccccc1 | 98.1%
33 | CNC1=CC(=O)c2c(C(=O)OC)c(C)[n+]([O-])c(C)c2C1=O | 84%
34 | O=C1/C(=C\c2ccccn2)c2ccccc2N1c1c(Cl)cccc1Cl | 27.2%
35 | COc1cc(OC)cc(-c2ccc(-c3ccc(C(=N)N)o3)o2)c1 | 85.2%
36 | C#CCOc1cccc(-c2ncnc3cc(NC(=O)C=C)ccc23)c1 | 72.2%
37 | COc1ccc(-c2nn(-c3ccccc3)cc2/C=C/C(=O)NNC(=O)Nc2ccc(C)cc2)cc1 | 97.2%
38 | C/C(Cc1ccc(Cl)cc1)=C(\c1ccc(OCCCN(C)C)cc1)c1ccc(OC(=O)Cc2ccccc2)cc1 | 101%
39 | CCOC(=O)C(=CNc1cnc(Nc2ccc(N3CCOCC3)cc2)nc1Oc1ccc(OC)cc1)C(=O)OCC | 87.1%
40 | CC[N+]1(CC)CC[N+]2(CCCC(C)CC2)CC1 (configuration not stated) | 100%
41 | CCNc1nc(O)c(/C=C2\C=Nc3ncccc32)s1 | 14.1%
42 | COc1cc(/C=N/Nc2ccc(Br)cc2)cc(OC)c1OC | 63.9%
